Measured values reported in ChEMBL document CHEMBL4513146, “CO-ADD screening of Karazin Kharkiv National University (Ukraine) compounds”.
Measured potencies and affinities stand elsewhere.

tested on: Staphylococcus aureus; details: Concentration 32 ug.mL-1;; ASSAY_TEST Inhibition of Bacterial Growth; detection method Absorption (OD600); MEDIA CAMHB; plate type 384well; NBS; CORNING #3640; time 18 hr

Row | Structure (SMILES) | Inhibition [%]
1 | COc1ccc(C)cc1NC(=O)Cn1nc2ccc(SC(C)(C)C)nn2c1=O | 2.65
2 | CCC(C)NC(=O)Cn1nc2n(Cc3ccco3)c(=O)c3sccc3n2c1=O (stereo not given) | 7.96
3 | COc1ccc(-c2cc3c4nn(CC(=O)Nc5ccc(OC)cc5OC)c(=O)n4ccn3n2)cc1 | 6.72
4 | COc1ccc(-c2cc3c4nn(CC(=O)Nc5c(C)cc(C)cc5C)c(=O)n4ccn3n2)cc1 | 9.75
5 | CC(C)c1nnc2c(SCC(=O)Nc3cccc(Br)c3)nc3ccccc3n12 | 4.41
6 | COc1cc(NC(=O)C(C)Sc2nnc3c(=O)n(-c4cccc(OC)c4)ccn23)cc(OC)c1 (stereo not given) | -2.41
7 | Cc1ccc(NC(=O)Cn2nc3c(N4CCCC4)nccn3c2=O)cc1Cl | 3.49
8 | COc1ccc(NC(=O)CSc2nnc3c(=O)n(-c4ccc(Br)cc4)ccn23)cc1 | 5.23
9 | COc1ccc(CNC(=O)Cn2nc3c(SCc4ccc(Cl)cc4)nccn3c2=O)cc1 | -6.61
10 | CCc1nnc2c(S(=O)(=O)N(Cc3ccc(F)cc3)c3ccc(Cl)cc3)cccn12 | 8.89
11 | Cc1ccc(NC(=O)Cn2nc3c4c5c(sc4ncn3c2=O)CCCC5)cc1C | 0.13
12 | C=Cc1ccc(CN(c2cccc(Cl)c2)S(=O)(=O)c2cccn3c(C)nnc23)cc1 | -18.32
13 | O=c1c2nn(Cc3cccc(F)c3)c(=O)n2ccn1-c1ccccc1 | -1.92
14 | Cc1cc(Br)ccc1NC(=O)Cn1nc2c(SC3CCCCC3)nccn2c1=O | 6.25
15 | COc1cccc(Sc2nc3ccccc3n3c(=O)n(CC(=O)Nc4ccccc4)nc23)c1 | -1.75
